Laboratory results published in PubChem BioAssay.
Unmarked numbers belong to inactive results. Activity calls are given as the source filed them. Cut-off read from the data, not from the text of the source, unless noted: active = inhibition above about 30%; inactive = the rest.

Columns and labels:
[1] = biological target: Nuclear receptor coactivator 3 (Homo sapiens) (UniProt Q9Y6Q9); assay: SRC3 coactivator transcriptional activity inhibitors, confirmation, cell-based, luminescence, quadruplicate (AID 588792;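 active = mean inhibition over 43.08%, the solvent-only control mean plus 3 SD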;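 note: 0% = DMSO treated cells and 100% = gossypol at 36 µM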); settings: HEK293 GAL4-SRC3 luciferase reporter, at 3.6 µM, active compounds read high
[2] = tested on: transactivating tegument protein VP16 (Human herpesvirus 1), Gal4-VP16 luciferase reporter; assay: VP16 transactivation inhibitors, counter-screen for SRC3 inhibitor project, cell-based, luminescence, high throughput (AID 588794); settings: mammalian cells, VP16-driven luciferase reporter luminescence; at 3.6 µM; active compounds read high
[3] = biological target: Nuclear receptor coactivator 1 (Homo sapiens) (UniProt Q15788); assay: SRC1 coactivator transcriptional activity inhibitors, confirmation, cell-based, luminescence, quadruplicate (AID 588820;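 active = mean inhibition above 46.68%, the untreated control wells mean plus 3 SD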;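 note: 0% = DMSO wells and 100% = gossypol 36 µM treated wells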); settings: HEK293 GAL4-SRC1 luciferase reporter, at 3.6 µM, active compounds read high
[4] = VP16 transactivation inhibitors, counter-screen for SRC1 inhibitor project, cell-based, luminescence, high throughput (AID 588824; in the data active = inhibition above about 25%); settings: cell-based VP16 transactivation luciferase luminescence; at 3.6 µM; active compounds read high

Chain of Nuclear receptor coactivator 1 (Homo sapiens) (Q15788 whole entry, looked up, the tested form may be a part): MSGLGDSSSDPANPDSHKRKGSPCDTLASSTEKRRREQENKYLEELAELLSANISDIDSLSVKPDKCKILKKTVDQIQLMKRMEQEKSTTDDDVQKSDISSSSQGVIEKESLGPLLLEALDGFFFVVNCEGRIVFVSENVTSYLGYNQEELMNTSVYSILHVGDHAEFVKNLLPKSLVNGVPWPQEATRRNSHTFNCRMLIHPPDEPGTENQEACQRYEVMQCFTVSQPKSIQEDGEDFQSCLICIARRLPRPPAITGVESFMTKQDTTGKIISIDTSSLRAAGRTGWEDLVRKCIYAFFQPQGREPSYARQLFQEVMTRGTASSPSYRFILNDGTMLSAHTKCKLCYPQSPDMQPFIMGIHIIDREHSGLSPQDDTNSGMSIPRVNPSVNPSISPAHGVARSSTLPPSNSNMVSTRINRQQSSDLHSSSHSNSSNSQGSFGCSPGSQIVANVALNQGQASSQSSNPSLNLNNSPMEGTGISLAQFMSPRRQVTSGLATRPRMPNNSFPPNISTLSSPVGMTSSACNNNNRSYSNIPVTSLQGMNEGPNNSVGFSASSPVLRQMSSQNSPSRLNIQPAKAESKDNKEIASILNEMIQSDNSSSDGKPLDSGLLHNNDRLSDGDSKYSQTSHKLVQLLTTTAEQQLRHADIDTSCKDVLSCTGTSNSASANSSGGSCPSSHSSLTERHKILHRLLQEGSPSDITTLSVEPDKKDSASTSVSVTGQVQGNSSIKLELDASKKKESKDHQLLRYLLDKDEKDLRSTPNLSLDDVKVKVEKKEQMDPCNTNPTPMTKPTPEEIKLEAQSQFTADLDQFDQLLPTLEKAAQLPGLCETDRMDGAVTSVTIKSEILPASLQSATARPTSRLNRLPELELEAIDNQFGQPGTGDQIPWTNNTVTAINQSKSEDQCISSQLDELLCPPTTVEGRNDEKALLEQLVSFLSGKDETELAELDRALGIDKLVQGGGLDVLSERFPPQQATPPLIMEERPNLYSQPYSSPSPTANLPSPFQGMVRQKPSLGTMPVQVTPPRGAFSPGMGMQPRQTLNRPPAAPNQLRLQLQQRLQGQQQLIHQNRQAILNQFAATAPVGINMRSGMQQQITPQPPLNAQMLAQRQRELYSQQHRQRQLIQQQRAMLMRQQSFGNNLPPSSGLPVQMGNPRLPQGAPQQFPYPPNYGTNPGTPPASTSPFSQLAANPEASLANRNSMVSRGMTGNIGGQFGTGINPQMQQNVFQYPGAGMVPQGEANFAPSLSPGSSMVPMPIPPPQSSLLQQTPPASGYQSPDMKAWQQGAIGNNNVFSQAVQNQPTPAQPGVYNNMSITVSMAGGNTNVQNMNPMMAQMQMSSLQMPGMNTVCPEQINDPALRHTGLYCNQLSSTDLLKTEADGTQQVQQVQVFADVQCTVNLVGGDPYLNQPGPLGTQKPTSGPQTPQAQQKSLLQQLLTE
Chain of Nuclear receptor coactivator 3 (Homo sapiens) (Q9Y6Q9 whole entry, looked up, the tested form may be a part): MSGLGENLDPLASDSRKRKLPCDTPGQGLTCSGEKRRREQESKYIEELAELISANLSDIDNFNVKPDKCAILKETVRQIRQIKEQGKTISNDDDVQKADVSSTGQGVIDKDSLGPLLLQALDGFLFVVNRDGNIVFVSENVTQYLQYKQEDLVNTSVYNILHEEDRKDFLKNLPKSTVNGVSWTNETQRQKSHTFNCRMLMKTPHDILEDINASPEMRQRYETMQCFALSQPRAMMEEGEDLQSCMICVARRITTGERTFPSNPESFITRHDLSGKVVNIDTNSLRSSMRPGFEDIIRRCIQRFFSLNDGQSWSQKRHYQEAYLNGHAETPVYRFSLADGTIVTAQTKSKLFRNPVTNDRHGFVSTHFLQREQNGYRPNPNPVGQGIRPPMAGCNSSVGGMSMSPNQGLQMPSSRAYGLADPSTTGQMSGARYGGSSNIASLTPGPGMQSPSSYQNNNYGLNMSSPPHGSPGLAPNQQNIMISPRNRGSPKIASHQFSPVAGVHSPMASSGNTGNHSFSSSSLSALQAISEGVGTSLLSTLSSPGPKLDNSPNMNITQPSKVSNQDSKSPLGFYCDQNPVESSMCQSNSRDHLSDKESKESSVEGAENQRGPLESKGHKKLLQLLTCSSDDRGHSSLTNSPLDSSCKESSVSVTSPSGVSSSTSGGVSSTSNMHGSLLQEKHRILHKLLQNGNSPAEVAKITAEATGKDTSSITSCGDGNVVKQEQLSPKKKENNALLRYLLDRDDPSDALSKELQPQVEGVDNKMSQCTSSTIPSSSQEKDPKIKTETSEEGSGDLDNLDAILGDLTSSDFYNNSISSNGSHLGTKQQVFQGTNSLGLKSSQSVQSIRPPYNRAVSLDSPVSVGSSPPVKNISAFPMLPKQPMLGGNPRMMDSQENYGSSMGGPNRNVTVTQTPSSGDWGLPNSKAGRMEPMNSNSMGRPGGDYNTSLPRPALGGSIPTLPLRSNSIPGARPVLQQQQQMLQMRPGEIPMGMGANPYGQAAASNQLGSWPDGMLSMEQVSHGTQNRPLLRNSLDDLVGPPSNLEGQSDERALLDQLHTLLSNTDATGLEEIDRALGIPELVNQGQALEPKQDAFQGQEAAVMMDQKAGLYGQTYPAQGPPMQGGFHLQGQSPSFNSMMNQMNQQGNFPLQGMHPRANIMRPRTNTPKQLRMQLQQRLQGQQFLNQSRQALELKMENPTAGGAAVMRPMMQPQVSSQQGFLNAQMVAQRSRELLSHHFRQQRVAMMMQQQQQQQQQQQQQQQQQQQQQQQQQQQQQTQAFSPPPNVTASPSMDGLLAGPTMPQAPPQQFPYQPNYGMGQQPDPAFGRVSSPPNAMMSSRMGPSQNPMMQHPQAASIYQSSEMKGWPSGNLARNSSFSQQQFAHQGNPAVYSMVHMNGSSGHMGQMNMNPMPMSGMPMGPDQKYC

SMILES | inhibition [1] | inhibition [2] | inhibition [3] | inhibition [4]
CN(C(=O)COC(=O)/C=C/c1cccc([N+](=O)[O-])c1)C1CCS(=O)(=O)C1 (stereo unspecified) | 39.1% | 32.4% (active) | 41.6% | 29.5% (active)
Cc1ccc(NC(=O)C2CCN(c3ncnc4sc(C)c(C)c34)CC2)cc1S(=O)(=O)N(C)C | 10.3% | 12.1% | 17.6% | 1.39%
COc1ccc2cc3c(N)nn(C(=O)c4ccc(Cl)c([N+](=O)[O-])c4)c3nc2c1 | 70.2% (active) | 39.4% (active) | 56.7% (active) | 36.5% (active)
O=C(NCc1ccc(Cl)cc1)c1csc(-c2cccnc2)n1 | 13.6% | 16.3% | 10.2% | 7.38%
O=C(N/N=C/c1cc(Cl)cc(Cl)c1O)c1ccncc1 | 26.5% | 40.9% (active) | 30.7% | 33.7% (active)
O=C(N/N=C/c1ccccc1O)/C(=C/c1ccccc1)CCO | 16.7% | 18.1% | 20% | 19.2%
COc1ccc(O)c(/C=N/NC(=O)c2c(C)nnn2-c2nonc2N)c1 | 25.4% | 19.7% | 14.4% | 12%
Nc1ccn([C@@H]2O[C@H](CO)[C@@H](O)C2O)c(=O)n1 (stereo partly specified) | 33.8% | 30.9% (active) | 32.5% | 19.4%
COC(=O)c1cc2c(n1S(=O)(=O)c1ccc(C)cc1)C(=O)C(=O)c1[nH]cc(C(=O)OCc3ccccc3)c1-2 | 96.9% (active) | 93.6% (active) | 81.9% (active) | 93.2% (active)
